Screening results as filed in PubChem.
The list is not random: actives were taken first. Their share in the collection is about 3.8%.
Sfp PPTase inh = Sfp phosphopantetheinyl transferase inhibition; Q9F4F7; Biochemical Sfp PPTase activity, qHTS; Potency, µM, without a hit: largest response in the series, negative = inhibition, actives largely listed as inhibitors; 310,000 compounds, 3.5% hits; AID 1490;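 also: the enzyme is Sfp with the accession as filed and its product quenches rhodamine fluorescence; 0% = enzyme reaction without inhibitor and -100% = no enzyme wells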
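With Hepes-Na pH 7.6 buffer containing 10 mM MgCl2, Sfp (15 nM) modified BHQ-2-YbbR (12.5 uM) using rhodamine-CoA (5 uM). Two reads 30 minutes apart at 525/598 nm yielded each well's rate.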
rTrxR1 inhibitor = rat TrxR1 inhibition; O89049; recombinant rTrxR1, NADPH fluorescence consumption, selenite substrate; Potency, µM (series often up to 114 µM), without a hit: top-dose activity change, negative = inhibition, most hits filed as inhibitors; 390,000 compounds, 1% hits; AID 588453; also: nearly all actives have a fitted effect of over 65% in size
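Rat TrxR1 (90 nM in the dispensed reagent) was pre-reduced with 400 uM NADPH for 5 min at room temperature, then incubated with compound for 15 min. After 400 uM selenite was added, NADPH fluorescence (Ex 340/Em 450 nm) was followed for 8 min.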
GLS inhibitor = blocks human kidney-isoform glutaminase activity | GLS enzymatic activity, qHTS titration | Potency, µM (top dose mostly 45.5 µM), without a hit: at the highest dose activity change, negative = inhibition, actives largely listed as inhibitors | 410,000 compounds, 0.21% hits
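Human kidney-isoform GLS in 45 mM KH2PO4 pH 8.2, 0.02% Tween-20, with compound, started with 1mM L-Glutamine (added stock). Glutamate oxidase/HRP/Amplex red coupled fluorescence read at start and after 30 min at RT.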
TrxR1 substrate = is turned over as a substrate by rat TrxR1 | O89049 | purified TrxR1 substrate turnover, NADPH consumption readout | Potency, µM (highest dose often 114 µM), without a hit: at the highest dose activity change, negative = substrate turnover | 390,000 compounds, 0.01% hits | AID 588456; also: nearly all actives have a fitted effect of over 50% in size
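Rat TrxR1, dispensed at 90 nM, was prereduced with 400 uM NADPH (final) for 5 min at ~22 deg C, then incubated with compound 15 min before 400 uM selenite. A first-read NADPH fluorescence drop versus no-compound background flagged substrates.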
VDR inhibitor = inhibitors of human vitamin D receptor. P11473. VDR-SRC2-3 peptide fluorescence polarization, 2 h. Potency, µM, without a hit: max response, negative = inhibition, hits mostly inhibitors. 400,000 compounds, 0.93% hits
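Fluorescence polarization assay measuring small-molecule disruption of VDR binding to the coregulator peptide SRC2-3. Compounds were pin-transferred (23 nl) into the reagent mix and incubated 2 h at room temperature before reading.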
KAT2A inh = blocks human GCN5L2 histone acetyltransferase; GCN5L2 HAT assay, ThioGlo1 CoA-SH fluorescence; Potency, µM (titrated, usually from 58.9 µM), without a hit: at the top dose activity change, negative = inhibition, hits mostly inhibitors; 390,000 compounds, 0.21% hits; AID 504327
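Enzyme at 20nM final was mixed with library compounds for 15 min at room temperature. Peptide H3(1-25) at 75uM, acetyl-CoA at 70uM and ThioGlo1 at 50uM were then added. Plates were read immediately and after 20 min (Ex340nm/Em540nm).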
* hit, by the source's call; ? = inconclusive; . = no result given; [ ] = dose if it differs, or a comment. Calls follow the shape of the dose curve; as a rule, active = well fitted curve in the direction sought with a large enough effect; inconclusive = small, poorly fitted or top-dose-only effect, or another doubt; inactive = no such curve, though single readings can be large; an effect the other way counts as inactive or inconclusive. Unless noted, % is scaled to controls: 0 for no effect and ±100 for the full control effect; potency is read from the fitted curve at half-maximal effect.

SMILES	Sfp PPTase inh	rTrxR1 inhibitor	GLS inhibitor	TrxR1 substrate	VDR inhibitor	KAT2A inh
O=S(=O)(CCSc1ccccn1)c1nc2ccccc2s1	-14%	14µM*	-3%	-3%	?	-4%
CN(C)CCN(Cc1ccccc1)C(c1ccnc2ccccc12)c1nnnn1-c1ccc2c(c1)OCCO2 (stereo not drawn)	.	.	2%	.	.	.
CSc1ccc(-c2sc(Nc3cccc4ccccc34)n[n+]2-c2ccccc2)cc1	50µM*	15%	1%	-5%	79µM*	-8%
Cc1c(C(=O)Oc2ccc(-c3cnc4ccccc4n3)cc2)cccc1[N+](=O)[O-]	50µM*	5%	2%	-4%	?	-22%
C=CCNC(=S)Nc1sc2c(c1C(N)=O)CCCC2	50µM*	0%[57.1 µM]	-24%	-18%[57.1 µM]	?	-5%
O=C(NCCN1C(=O)C2C3C=CC(C3)C2C1=O)NCc1ccccc1 (stereo not drawn)	9%	31%	-2%	2%	89µM*	-3%
O=C(CSc1nnc(-c2ccc(Cl)cc2)n1Cc1ccco1)Nc1ccc2c(c1)OCCO2	32µM*	?	2%	6%	26%	-20%
O=C(Cn1cc(S(=O)(=O)Cc2ccccc2Cl)c2ccccc21)Nc1cccc(C(F)(F)F)c1	.	16%	-7%	-3%	12%	-15%
COc1cccc(NC(=O)CSc2nnc(-c3ccco3)c(-c3ccco3)n2)c1	10µM*	7.1µM*	38%	-5%	89µM*	?
c1ccc(-c2cnc(CSc3ncnc4sccc34)o2)cc1	50µM*	?	-1%	20%[57.1 µM]	8%	-17%
Cc1cc(C)cc(N2C(=O)CSC23C(=O)N(Cc2c(F)cccc2Cl)c2ccccc23)c1 (stereo not drawn)	.	15%	4%	-8%	9%	-6%
Cn1cc(CN2CCC(Oc3ccc(C(=O)N4CCCCC4)cc3)CC2)cn1	2%	6%[57.1 µM]	1%	-5%	4%	-28%
O=C(COC(=O)CNC(=O)C1CCCCC1)Nc1ccc2c(c1)OCCO2	19%	5%[57.1 µM]	-2%	9%	4%	-1%
COc1ccc(-n2nc3c(c2NC(=O)CCl)CSC3)cc1	16%	14µM*	0%	16%	-20%	-2%
Oc1ccc(/C=N/N=C/c2ccc(O)c(O)c2)cc1O	-16%	-10%	?	-7%	-7%	-5%
N#CC1=C(N)NC(SCC(=O)c2ccc(Cl)cc2)=C(C#N)C12CCCC2	50µM*	-1%	7%	3%	1%	-10%
O=C(CN1C(=O)C2CCCCC2C1=O)Nc1ccc(OC(F)F)c(Cl)c1 (stereo not drawn)	.	12%	-6%	-6%	-5%	1%
CC(C)N(Cc1nccn1C)C(=O)c1cc(COc2ccc(F)cc2Cl)on1	10%	-11%	-5%	-8%	-6%	-4%
O=C(CCCc1nc(-c2ccc(Cl)cc2)no1)NCc1ccco1	.	24%	0%	35%	13%	-6%
Cc1ccc(C2=NN(C(=O)CCl)C(c3cccs3)C2)o1 (stereo not drawn)	50µM*	10µM*	-7%	0%[57.1 µM]	-14%	-20%
CSc1ccc(-c2nc(CSCC(=O)NCCCN3CCCC3=O)c(C)o2)cc1	8%	-32%	-3%	19%	-1%	-3%
Cc1ccc2cc(C(c3nnnn3C3CCCC3)N(Cc3cccnc3)Cc3ccco3)c(=O)[nH]c2c1 (stereo not drawn)	10µM*	?	12%	-5%[57.1 µM]	-13%	0%
COc1ccc2[nH]c(=O)c(CNc3ccccc3OC)cc2c1	16µM*	-23%	0%	13%	4%	-11%
Cc1cc(Br)ccc1OCCCCN1CCCCC1	45µM*	3%[57.1 µM]	-20%	7%	-16%	-5%
COCCN=c1scc(-c2ccco2)n1/N=C/c1ccc(O)c(O)c1O	-93%	?	0%	0%[57.1 µM]	-6%	20µM*
Cc1ccc(-c2n[nH]c(=S)n2Cc2ccccc2)cc1	5%	-35%[57.1 µM]	?	10%[57.1 µM]	-13%	1%
